High-throughput results: PubChem, National Center for Advancing Translational Sciences (NCATS)
IL-1B inflam inh: inflammasome signaling inhibition, IL-1 beta readout; activity change, % at 57.5 µM; THP-1 LPS/ATP IL-1B secretion, AlphaLISA, 16 h; active compounds read low; AID 743279; 360,000 compounds, 4.7% hits; in the data active = activity change below about -50%; inconclusive = mostly about -30% to -49%
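THP-1 cells pretreated 1 hr with compounds (up to 57.5 uM final), then stimulated with LPS (250 ng/mL final) plus ATP (1.25 mM final); secreted IL-1B measured by AlphaLISA after 16 hr, decreased signal indicating inhibition.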
TDP1 cell noCPT: qHTS for Inhibitors of human tyrosyl-DNA phosphodiesterase 1 (TDP1): qHTS in cells in absence of CPT; 420,000 compounds, 15% hits; DT40 Tdp1-/- hTDP1 cells, no CPT, ATP luminescence, 48 h; Potency, µM (top dose mostly 46.2 µM), inactives show at the highest dose activity change, negative = growth inhibition, actives largely listed as inhibitors; note: potency is the fitted concentration of half-maximal effect; nearly all actives have a fitted effect of over 55% in size
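A cellular qHTS used chicken DT40 cells lacking endogenous Tdp1 but carrying stably transfected human TDP1. Compounds were applied without camptothecin, and cell growth kinetics were judged by ATP-dependent luminescence after ≥48 hr.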
HT1080-NT tox: kills 2HG-producing HT-1080-NT fibrosarcoma cells. HT-1080-NT fibrosarcoma viability, CellTiter-Glo ATP luminescence, 48 h. 360,000 compounds, 1.6% hits. Potency, µM (top dose mostly 46.1 µM), for the others: at the top dose activity, negative = less viability, actives largely listed as cytotoxic;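 note: NT is the 2HG producing partner of a matched IDH1 knockdown line; potency is the fitted concentration of half-maximal effect; 0% = DMSO-treated cells and -100% = media-only wells without cells; nearly all actives have a fitted effect of over 55% in size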
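Viability by CellTiter-Glo luminescence after 48 h compound exposure at 37C of HT-1080-NT cells (750/well, RPMI, 5% FBS). % activity scaled between DMSO wells and medium-only wells, then curve-fitted and categorized by curve class.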
DT40 TDP1 CPT: DT40-hTDP1 cell growth loss with CPT | chicken DT40 Tdp1-/-;hTDP1 cells + 20 nM CPT, ATP luminescence, 48 h | Potency, µM (top dose mostly 46.2 µM), without a hit: at the highest dose activity change, negative = growth inhibition, most hits filed as inhibitors | 420,000 compounds, 12% hits | AID 686979; note: potency is the fitted concentration of half-maximal effect; nearly all actives have a fitted effect of over 55% in size
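Chicken DT40 Tdp1-/- cells stably complemented with human TDP1 were seeded at 400 cells/well in medium containing 20 nM camptothecin, exposed to pin-transferred compounds, and grown at 37 °C for at least 48 hr. Viability was read as ATP luminescence.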
HT1080 IDH1KD tx: HT-1080 IDH1 knockdown cell toxicity (counter line); HT-1080 IDH1 knockdown viability, ATP luminescence, 48 h; Potency, µM (titrated, usually from 46.1 µM), for the others: top-dose activity, negative = toxicity, usual class: cytotoxic; 360,000 compounds, 2% hits; AID 686971;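 note: potency is the fitted concentration of half-maximal effect; 0% = DMSO wells and -100% = cell-free medium wells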
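Cytotoxicity counter-line: IDH1KD HT-1080, 48 h, CellTiter-Glo. Curves classed by r2, magnitude and activity.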
* = called active by the depositor; u = inconclusive; x = no result given; [ ] = remark or other dose. A selection: hits, their analogues and other compounds. The true share with any hit is near 19%. Unless noted, calls come from the whole dose curve; as a rule, active = well fitted curve in the direction sought with a large enough effect; inconclusive = small, poorly fitted or top-dose-only effect, or another doubt; inactive = no such curve, though single readings can be large; an effect the other way counts as inactive or inconclusive. Unless noted, % is set by controls: 0 for no effect and ±100 for the full control effect.

SMILES	IL-1B inflam inh	TDP1 cell noCPT	HT1080-NT tox	DT40 TDP1 CPT	HT1080 IDH1KD tx
Cc1ccc(C(=O)N(Cc2cc3cc4c(cc3nc2N2CCOCC2)CCC4)CC2CCCO2)cc1 (centres undefined)	x	-17%	x	1%	x
CN(C)c1ccc(NC(=O)CN2C(=O)c3ccccc3C2=O)cc1	7	-3%	2%	1%	6%
CC(=O)N1CCN(c2ccnc3cc(Cl)ccc23)CC1	-19	-28%	6%	-13%	-5%
O=C1CCCc2ccccc2N1Cc1cccc(Cl)c1	3	9.2µM*	-14%	u	-24%
Cc1ccc(C)c(C(=O)OCC(=O)Nc2cccc(S(=O)(=O)NC3=NCCCCC3)c2)c1	-69*	u	-16%	u	-21%
COC(=O)c1sccc1NC(=O)CC1C(=O)NCCN1C(=O)c1ccc(N(C)C)cc1 (centres undefined)	20	-11%	10%	0%	2%
Cc1cccc(-c2nc(CSCC(=O)N3CCN(c4ccccn4)CC3)c(C)o2)c1	-59*	u	-15%	21µM*	u
Cc1cc(N2CCOCC2)nc2ccc(NC(=O)C3CCC(C)CC3)cc12 (centres undefined)	-12	u	-2%	u	-1%
COc1cc(NC(=O)C2CCCN(c3ncnc4c3nc3n4CCCCC3)C2)cc(OC)c1OC (centres undefined)	11	u	-24%	u	-3%
Cc1cc(C)c(C)c(S(=O)(=O)N2CCCN(C)CC2)c1C	-1	-26%	1%	-27%	0%
Cc1cc(Cl)ccc1OCC(=O)Nc1ccncc1	u	5.8µM*	u	u	-11%
CC(=O)c1ccc(Cc2ccc(C(C)=O)s2)s1	0	u	-3%	-25%	-8%
CCN1CC(CN(C)Cc2cn(-c3cccc(C)c3)nc2-c2cccc(F)c2)CC1=O (centres undefined)	u	18µM*	2%	16µM*	-7%
Cc1ccc(S(=O)(=O)N2CCC(C(=O)Nc3ccccc3N3CCCCC3)CC2)cc1	-17	u	-7%	18µM*	7%
COc1cccc(C(=O)NCC(=O)OCc2cc(=O)n3c(C)csc3n2)c1	x	-12%	x	-11%	x
COc1ccc(/C(C)=N/NC(=O)Cn2nc([N+](=O)[O-])cc2C)cc1	-8	-8%	10%	1%	-11%
CCN(CC(=O)Nc1ccc(NC(C)=O)cc1)c1ccc(C(F)(F)F)cn1	-6	u	1%	-19%	10%
COc1ccc(Cl)cc1NC(=O)CN(C)C(=O)c1cc(-c2ccncc2)nc2ccccc12	-25	15µM*	-12%	23µM*	-27%
CN(C)C(=O)COc1ccccc1C(=O)OCC(=O)N(CCC#N)c1ccccc1	x	-20%	x	24%	x
CCOc1ccc(N(C(C)=O)c2nc(C)cc(C)c2C#N)cc1	5	-2%	5%	1%	7%
O=C(C(=O)N1CCN(C(=O)c2ccco2)CC1)c1ccccc1	31	6%	17%	0%	20%
COCC1CCCN(c2nc(CN3CCN(C(=O)c4ccco4)CC3)nc3ccccc23)C1 (centres undefined)	x	-19%	x	10%[9.04 µM]	x
Cc1cc(C(=O)NNc2ccc(Cl)cc2)no1	4	u	2.3µM*	10%	2.6µM*
CCCCOc1ccccc1NC(=O)Cn1c(-c2cncs2)nc2ccccc21	x	u	x	23µM*	x
CCOC(=O)c1c(NC(=O)c2ccccc2N(C)S(=O)(=O)c2ccccc2)sc2c1CCCC2	-9	21µM*	u	u	9.2µM*
SMILES	IL-1B inflam inh	TDP1 cell noCPT	HT1080-NT tox	DT40 TDP1 CPT	HT1080 IDH1KD tx
COC(=O)C[C@H]1c2cc(C(F)(F)F)ccc2S(=O)(=O)N1Cc1ccc(OC)cc1	32	u	10%	u	6%
CCn1cnc2cc(NCc3ccc(C)cc3)ccc21	-57*	-25%	-1%	-9%	-20%
CC[n+]1c(/C=C/c2ccc(OC(C)=O)c(OC)c2)ccc2ccccc21	-85*	18µM*	0%	16µM*	4%
COc1ccc(NC(=O)Nc2ccc(F)c(Cl)c2)cc1	-1	16µM*	1%	u	-7%
COc1ccccc1CCNC(=O)C1CCC(=O)N(C2CCCCCC2)C1 (centres undefined)	0	-8%	4%	0%	3%
COc1ccc(-c2cc(C(F)(F)F)nc(N3CCN(C)CC3)n2)cc1	-65*	16µM*	u	u	u
N#CC1=C(Nc2ccccc2)SC=C(c2ccc(Cl)c(Cl)c2)N=C1N1CCOCC1	-80*	u	-19%	13µM*	-12%
COc1cc2ncc(-c3ccccc3)nc2cc1OC	x	25µM*	x	21µM*	x
COc1ccc(-n2ccnc(NCc3cccs3)c2=O)cc1	x	u	x	-19%	x
C/C(=N\NC(=O)c1ccccc1[N+](=O)[O-])c1c(O)cc(C)oc1=O	5	u	20%	u	15%
O=C(Nc1cccc(C(F)(F)F)c1)C12CC3CC(CC(C3)C1)C2	12	-21%	-5%	-28%	-1%
CN(CCOc1ccc(Cl)cc1)C(=O)C1CCN(C(=O)c2ccc(Cl)cc2)CC1	-61*	u	-1%	u	-6%
COc1ccccc1/C=C/C(=O)OCC(=O)Nc1cc(C(F)(F)F)ccc1N1CCOCC1	35	2.6µM*	u	4.1µM*	u
O=C(CSc1nc2cccnc2n1Cc1ccccc1)NC1CCCCC1	u	u	-1%	u	-13%
CCCCOc1ccc(CSC2=NCCN2)cc1[N+](=O)[O-]	-99*	21µM*	u	18µM*	-22%
Cc1cc(C(=O)COC(=O)CC2Sc3ccccc3NC2=O)c(C)n1-c1ccc2c(c1)OCO2 (centres undefined)	26	u	-6%	u	-17%
CN(C)c1ccc(CN(CC2CCCO2)C(=O)COc2ccc(Cl)cc2)cc1 (centres undefined)	x	18µM*	x	26µM*	x
